This is a sample that favours compounds with a hit; in the whole collection about 11% have one here.
Vaccinia Venus = vaccinia inhibition (Venus reporter); Vaccinia virus Venus reporter expression, fluorescence; Potency, µM (highest dose often 36.5 µM), without a hit: top-dose activity change, negative = inhibition, hits mostly inhibitors; hit rate 0.46% among 330,000; AID 720580; calls by dose curve; tested in A549 cells; also: % is scaled to controls: 0 for no effect and ±100 for the full control effect; nearly all actives have a fitted effect of over 30% in size
NS1 function inh = blocks influenza NS1 protein function; hit rate 0.4% among 270,000; Potency, µM (doses to about 46.1 µM), for the others: at the top dose activity, positive = more growth; AID 2326; calls by dose curve; also: actives are rising curves; nearly all actives have a fitted effect of over 50% in size
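Compounds were scored for reversing the slow growth caused by influenza A NS1 in S. cerevisiae, measured by optical density at 600 nm. Assay medium contained 2% galactose at pH 6.0; NS1-free yeast of the same strain were the positive control.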
Pf growth 48h = inhibits P. falciparum growth in the first generation, 48 h; P. falciparum luciferase growth in erythrocytes, 48 h; hit rate 5.9% among 310,000; Potency, µM (top dose mostly 28.7 µM), without a hit: at the top dose activity change, negative = inhibition, actives largely listed as inhibitors; also: % is scaled to controls: 0 for no effect and ±100 for the full control effect
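Erythrocytes infected with P. falciparum carrying an integrated firefly luciferase reporter (2% hematocrit, 0.1% parasitemia final) were exposed to compounds in RPMI 1640 with 0.5% Albumax at 37 C, 5% CO2. Growth inhibition was scored as reduced luminescence.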
Pf growth 96h = P. falciparum growth inhibition at 96 hour, primary screen for plastid delayed-death inhibitors; hit rate 6.9% among 320,000; P. falciparum luciferase reporter growth, 96 h; AID 504834; Potency, µM (top dose mostly 28.7 µM), without a hit: at the highest dose activity change, negative = inhibition, actives largely listed as inhibitors; also: % is scaled to controls: 0 for no effect and ±100 for the full control effect
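Compounds incubated with erythrocytes infected by luciferase-expressing P. falciparum (2% hematocrit, 0.05% parasitemia final) for 96 hours, 37 C in 5% CO2. Growth inhibition scored as decreased luciferase luminescence.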
HCV inh = inhibitors of hepatitis C virus infection; Huh7.5.1 HCVcc-Cre infection, luciferase reporter, 44 h; hit rate 3.4% among 340,000; Potency, µM (highest dose often 41.8 µM), without a hit: at the top dose activity change, negative = inhibition, hits mostly inhibitors; AID 651820; also: % is scaled to controls: 0 for no effect and ±100 for the full control effect
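Reporter virus HCVcc-Cre (~0.5 moi) infects cells exposed to compound; seeding density 1,000 cells/well with 4 h settling beforehand. Luminescence, 15 sec read, taken 44 h post-infection following a 15 min RT substrate incubation.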
VACV mCherry inh = vaccinia inhibition (mCherry reporter); Vaccinia virus mCherry reporter infection, fluorescence; Potency, µM (doses to about 36.5 µM), for the others: at the highest dose activity change, negative = inhibition, actives largely listed as inhibitors; hit rate 0.63% among 310,000; AID 720579; calls by dose curve; tested in A549 cells; also: % is scaled to controls: 0 for no effect and ±100 for the full control effect; nearly all actives have a fitted effect of over 35% in size
* marks the source's active call; other numbers are inactive results; i = inactive; ? = inconclusive; . = no result given; [ ] = remark or other dose. Unless noted, calls follow the shape of the dose curve; as a rule, active = well fitted inhibition curve with a large enough effect; inconclusive = small, poorly fitted or top-dose-only effect, or another doubt; inactive = no such curve, though single readings can be large or run the other way. Potency is read from the fitted curve at half-maximal effect.

SMILES	Vaccinia Venus	NS1 function inh	Pf growth 48h	Pf growth 96h	HCV inh	VACV mCherry inh
COc1ccc(-c2nn(Cc3ccccc3)cc2C(=O)N2CCN(c3ncccn3)CC2)cc1	.	.	13.1µM*	?	4.6%	.
Cc1cccc(NC(=O)c2cc(S(=O)(=O)N3CCCCC3)ccc2Cl)n1	-9.0%	.	9.28µM*	?	14.7%	i
NC(=O)c1cc(S(=O)(=O)Nc2ccccc2)cs1	-9.0%	-0.4%	6.6%	26.9%	15.3%	-4.1%
CCCCn1c(=O)c(C=Nc2ccc(Cl)cc2)c(O)n(Cc2ccco2)c1=O	-3.9%	10.1%	8.28µM*	9.28µM*	7.5%	i
COc1ccc(/C=N/Nc2nc(-c3ccc(Cl)cc3)cc(C(F)(F)F)n2)c(OC)c1	-4.2%	11.9%	-11.3%	18.7%	-10.6%	-9.3%
O=C(Nc1ccc(Cl)cc1C(=O)Nc1ccncc1)c1ccco1	.	5.0%	?	.	11.2µM*	.
COc1ccc(CCNC(=O)c2cccc(NC(=O)CC3SC(N4CCCCC4)=NC3=O)c2)cc1OC (configuration not stated)	-13.0%	3.4%	11.7µM*	?	-8.3%	i
COc1ccc(-n2c(O)c(C(C)=NCc3ccco3)c(=O)[nH]c2=O)cc1	-4.6%	15.3%	-2.5%	?	-1.7%	-12.9%
COc1ccc2cc(CO)c3cc(OC)c(OC)cc3c2c1	?	.	.	.	12.6µM*	?
O=C(CN1c2cccc3cccc(c23)S1(=O)=O)Nc1ccc(S(=O)(=O)N2CCOCC2)cc1	1.1%	?	?	13.1µM*	-17.0%	-7.8%
Clc1ccc(-n2nnnc2-c2ccccc2)cc1	.	-4.2%	0.3%	17.0%	15.0%	.
COc1ccc(-c2c([C@H]3[C@H]4C=CC[C@@H](C)[C@@H]4C(=O)N3Cc3ccccc3)ccc3ccccc23)cc1OC	?	4.3%	2.33µM*	2.94µM*	?	-25.9%
Cc1ccc2cc(CCNC(=O)c3ccc(C)c([N+](=O)[O-])c3)c(=O)[nH]c2c1	0.0%	9.3%	?	4.65µM*	-18.9%	-11.4%
N#CCNC(=O)c1cccn1-c1ncc(C(F)(F)F)cc1Cl	-5.7%	.	?	7.8%	-0.4%	i
CC12CN3CC(C)(CN(C1)P3(=O)Oc1ccccc1)C2=O (configuration not stated)	-10.4%	8.3%	15.7%	6.7%[5.75 µM]	11.5%	-16.4%
CCOc1ccc(NC(=O)CCc2nnc3ccc(N4CCC(C)CC4)nn23)cc1	-13.2%	-8.2%	9.28µM*	?	-8.9%	-8.9%
CCN1C(=O)C2(C(C(=O)c3cc4ccccc4o3)=C(O)C(=O)N2CCCN(C)C)c2ccccc21 (configuration not stated)	-8.0%	-0.3%	3.9%	10.7%	-1.0%	-8.5%
O=C(O)c1cccc2c1/C(=N/O)c1ccccc1-2	0.2%	.	.	.	2.4%	i
CC(C)Nc1ccc(Nc2ccnc3cc4ccccc4cc23)cc1	?	-9.3%	0.522µM*	0.586µM*	?	?
COc1ccc(C2CC(c3ccc4ccccc4c3OC(C)=O)=NN2C(=O)/C=C/c2ccccc2)cc1 (configuration not stated)	-13.7%	21.7%	11.7µM*	?	-22.0%	i
O=C(NCCOC(=O)c1ccc(C(=O)OCCNC(=O)c2cccnc2)s1)c1cccnc1	.	11.9%	-3.1%	19.8%	22.4µM*	.
Cc1ccc(S(=O)(=O)N(C)c2ccc(C(=O)Nc3ccccn3)cc2)cc1	-9.7%	.	?	?	-24.2%	-3.7%
COc1cc([C@@H]2c3cc4c(cc3[C@@H](O)[C@H]3COC(=O)[C@H]23)OCO4)cc(OC)c1O[Si](C)(C)C(C)(C)C	?	3.1%	7.38µM*	8.28µM*	-29.0%	-18.6%
Cc1ccc(OCC(=O)NCCCNC(=O)c2cnccn2)cc1C	6.9%	-1.5%	?	-7.1%	18.1%	-7.9%
O=C(Nc1nnc(CCN2CCCCC2)s1)c1ccc(Br)cc1	-2.6%	.	15.0%	-21.2%	?	4.7%
SMILES	Vaccinia Venus	NS1 function inh	Pf growth 48h	Pf growth 96h	HCV inh	VACV mCherry inh
CCN1CCN(C(=S)NC(C)c2ccccc2)CC1 (configuration not stated)	-6.8%	?	6.9%	3.7µM*	3.7%	-13.5%
COc1cc(-n2c(=O)c3ccccc3n(CC(=O)c3ccccc3)c2=O)cc(OC)c1OC	-9.9%	.	5.2%	-24.4%	6.4%	-12.3%
CCOc1ccc(C(=O)Nc2cc(S(=O)(=O)Nc3ccccc3Cl)ccc2N2CCOCC2)cc1	-17.6%	?	?	2.62µM*	?	-0.8%
CCOC(=O)N1CCN(C(=O)C2CCN(S(=O)(=O)c3ccc(NC(C)=O)cc3)CC2)CC1	.	5.5%	?	8.28µM*	5.8%	.
CCOc1ccc(N(C(=O)Cn2nnc3ccccc32)C(C(=O)NC(C)(C)CC)c2cccn2C)cc1 (configuration not stated)	-14.4%	10.0%	13.1µM*	1.6%	10.3%	.
COc1cccc2cc(C(=O)Nc3ccc(F)c(F)c3)c(=O)oc12	-2.0%	.	.	.	.	5.0%
COc1ccc(/C(C)=N/Nc2nc3ccccc3nc2C)cc1OC	-10.1%	-8.1%	11.3%	?	?	-13.1%
CCOc1cc(/C=C2\C(=O)N(CCc3ccc(OC)c(OC)c3)C(C)=C2C(=O)OC)ccc1O	-2.8%	22.0%	11.7µM*	?	-0.9%	i
Cc1ccc(-n2nc(CO)c(C(=O)NCc3cccnc3)n2)cc1C	-14.7%	.	.	.	.	-26.6%
Cc1ccc2cc(CN(CCN3CCOCC3)Cc3nnnn3Cc3ccco3)c(=O)[nH]c2c1C	-4.1%	0.0%	-14.8%	?	9.8%	-14.0%
Cc1cc(C2N=C(N)Nc3nc4ccccc4n32)c(C)n1-c1ccccc1Cl (configuration not stated)	-7.2%	?	.	-11.7%	1.2%	-3.4%
Cc1cc(NC(=O)C2CCCCC2)n(-c2nc3ccccc3[nH]2)n1	?	-5.7%	9.28µM*	.	4.47µM*	.
CC1CC(=O)Nc2ccccc2N1S(=O)(=O)c1ccc(Br)cc1 (configuration not stated)	.	2.2%	?	-1.8%	7.1%	.
CCN(CC)c1nc(-c2ccccc2)nc2ccccc12	-16.5%	-71.5%	18.0%	?	11.2µM*	-7.1%
COc1ccc(Nc2nc(-c3c(C)nc4ncccn34)cs2)cc1	?	2.4%	?	?	11.2µM*	?
COc1ccc(OC)c(Nc2nc(-c3ccc(C)cc3)nc3ccccc23)c1	4.5%[7.34 µM]	.	.	.	.	-6.1%[7.34 µM]
COCCCNC(=O)C(C#N)c1nc2ccccc2nc1N1CCCC1 (configuration not stated)	-9.3%	3.0%	8.28µM*	7.38µM*	-1.6%	.
CCCn1c(SCC(=O)N2CCN(S(=O)(=O)c3ccc(Cl)cc3)CC2)n[nH]c1=O	-16.2%	-3.9%	10.4µM*	?	-10.8%	-26.6%
COCCNC(=O)CSc1nnc(NC(=O)Nc2ccc(C)cc2)s1	-5.5%[7.34 µM]	.	.	.	.	1.0%[7.34 µM]
COc1cccc(-n2c([S-])c(C(=O)Nc3ccc(C(F)(F)F)cc3)[n+]3ccccc23)c1	.	.	?	1.3%	.	.

Screening results from PubChem.
